In the library only some 19% were active in any assay of this set; here they are far more common.
HT1080NT lethal: qHTS for induction of synthetic lethality in tumor cells producing 2HG: qHTS for the HT-1080-NT fibrosarcoma cell line; HT-1080-NT fibrosarcoma viability, CellTiter-Glo ATP luminescence, 48 h; Potency, µM (top dose mostly 46.1 µM), usual class: cytotoxic; actives 1.6% (n = 360,000);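 further: NT is the 2HG producing partner of a matched IDH1 knockdown line; nearly all actives have a fitted effect of over 55% in size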
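Viability of the 2HG-overproducing fibrosarcoma line after 48 hours of compound exposure at 37 degrees C was determined by luminescence with CellTiter-Glo, and concentration-effect curves were then fitted and categorized.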
TDP1 cell CPT: qHTS for Inhibitors of human tyrosyl-DNA phosphodiesterase 1 (TDP1): qHTS in cells in presence of CPT; chicken DT40 Tdp1-/-;hTDP1 cells + 20 nM CPT, ATP luminescence, 48 h; Potency, µM (top dose mostly 46.2 µM), most hits filed as inhibitors; actives 12% (n = 420,000); further: nearly all actives have a fitted effect of over 55% in size
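Chicken DT40 Tdp1-/- cells complemented with human TDP1, 400 cells/well, exposed to compounds plus 20 nM camptothecin for at least 48 h at 37 C; viability read as ATP content by CellTiter-Glo luminescence.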
IL1B secr inh: qHTS for Inhibitors of Inflammasome Signaling: IL-1-beta AlphaLISA Primary Screen; THP-1 LPS/ATP IL-1B secretion, AlphaLISA, 16 h; active compounds read low; activity change, % at 57.5 µM; actives 4.7% (n = 360,000); in the data active means activity change below about -50%; inconclusive means mostly about -30% to -49%
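THP-1 cells pretreated 1 hr with compounds (up to 57.5 uM final), then stimulated with LPS (250 ng/mL final) plus ATP (1.25 mM final); secreted IL-1B measured by AlphaLISA after 16 hr, decreased signal indicating inhibition.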
TDP1 cell noCPT: qHTS for Inhibitors of human tyrosyl-DNA phosphodiesterase 1 (TDP1): qHTS in cells in absence of CPT. actives 15% (n = 420,000). DT40 Tdp1-/- hTDP1 cells, no CPT, ATP luminescence, 48 h. Potency, µM (doses to about 46.2 µM), actives largely listed as inhibitors; further: nearly all actives have a fitted effect of over 55% in size
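Readout: luminescence from CellTiter-Glo after 30 min in the dark at RT. Cells: DT40 Tdp1-/- with stable hTDP1, 400/well. Exposure: compounds alone, ≥48 hr, 37 °C.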
HT1080 IDH1KD tx: qHTS for induction of synthetic lethality in tumor cells producing 2HG: qHTS for the HT-1080-IDH1KD cell line | HT-1080 IDH1 knockdown viability, ATP luminescence, 48 h | Potency, µM (titrated, usually from 46.1 µM), actives largely listed as cytotoxic | actives 2% (n = 360,000) | AID 686971, 2013
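After a 2 h attachment period, IDH1KD HT-1080 cells took pin-transferred compound for 48 h at 37 °C; ATP-based luminescence after 10 min room-temperature reagent incubation reported viability.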
Numbers stand for hits; - = inactive; ? = inconclusive; . = no result shown; [ ] = dose if it differs, or a comment. Unless noted, the call rests on the fitted dose curve; in most records, active means well fitted curve in the direction sought with a large enough effect; inconclusive means small, poorly fitted or top-dose-only effect, or another doubt; inactive means no such curve, though single readings can be large; an effect the other way counts as inactive or inconclusive.

SMILES	HT1080NT lethal	TDP1 cell CPT	IL1B secr inh	TDP1 cell noCPT	HT1080 IDH1KD tx
COc1ccc(CCNC(=O)c2cnc3sc(N4CCCCC4)nn3c2=O)cc1OC	.	23.1µM	.	?	.
COc1ccccc1CN1CCNC(=O)C1CC(=O)NCC1CCOCC1 (configuration not stated)	-	-	-	-	-
COc1cccc(C(=O)NC(C)c2nnc3n2CCN(CC=C(C)C)CC3)c1 (configuration not stated)	.	-	.	-	.
Cn1c(NCC2CCCCC2)nc2cc(-c3ccsc3)sc2c1=O	-	25.9µM	-	?	-
CCS(=O)(=O)N1Cc2ccccc2CC1C(=O)N1CCN(c2ccccc2)CC1 (configuration not stated)	-	-	-	-	-
COC(=O)c1c(OCc2cccnc2)cc(=O)n2c1CCN(C(=O)c1cccc(N(C)C)c1)CC2	.	-	.	-	.
O=S(=O)(Nc1cccc(-c2cn3cccnc3n2)c1)c1ccc(-c2ccccc2)cc1	-	?	-	15µM	-
Cn1c(=O)[nH]c(=O)c2c1nc(Br)n2CCC(=O)c1ccccc1	-	?	-	16µM	-
COc1ccc(CC(=O)NNC(=S)NC(=O)c2cc(OC)c(OC)c(OC)c2)cc1	?	9.2µM	-	7.3µM	?
O=C(COc1ccc(Cl)cc1)N/N=C/c1cccc2cccnc12	-	?	-	18µM	?
Cc1noc(C)c1-c1nc(Nc2ccncc2)c2ccccc2n1	.	-	.	?	.
COC(=O)Cc1c(O)ccn(Cc2ccc(OC)c(OC)c2)c1=O	-	-	-	-	-
CCOc1ccc(OCCC(=O)OC(C)C(=O)Nc2ccc(C(C)=O)cc2)cc1 (configuration not stated)	-	-	-	-	-
Cn1c(O)c(N=NC(=O)Cn2c(C(F)(F)F)nc3ccccc32)c2ccccc21	-	21µM	-	13µM	-
CCOC(=O)C1CCCN(C(=O)Cn2ncc3c4ccccc4n(Cc4ccc(F)cc4)c3c2=O)C1 (configuration not stated)	.	23µM	.	15µM	.
COc1ccc2sc3c(=O)[nH]c4ccccc4c3c2c1	-	5.8µM	-	1.6µM	-
Cc1ccc(NC(=O)CCC(=O)N2Cc3ccccc3Oc3ncccc32)cc1Cl	.	23µM	.	?	.
COc1ccc(-c2ccc(/C=N/NC(=O)c3cccnc3)o2)c([N+](=O)[O-])c1	-	?	-	16.4µM	-
COc1ccc(C(=O)n2nc(N)c3cc4ccc(C)cc4nc32)cc1OC	.	-	.	-	.
Cc1cc(=O)nc2c3ccccc3n(CC(=O)NCCCN3CCCCC3C)n12 (configuration not stated)	-	-	-	-	-
O=C(Nc1ccccc1-c1ccccc1)C12CC3CC(CC(C3)C1)C2	-	?	-	14.6µM	?
O=C(CN1C(=O)/C(=C\c2ccco2)SC1=S)Nc1ccc(O)cc1C(=O)O	-	-	-	-	-
Cc1ccc2c(Cl)cc(Cl)c(OCC(=O)Nc3cccc(S(N)(=O)=O)c3)c2n1	?	-	?	-	?
